Reference: PubChem BioAssay (NCI)
This is part of a sample that, as a whole, favours compounds with a hit. Of some 79,000 tested, about 15% had one in any assay. Values without a mark were called inactive. Active and inactive are the calls of the source. Rule as the data show it: active = growth inhibition above about 70%; inactive = the rest.

What was measured:
[1] = NCI Yeast Anticancer Drug Screen. Data for the rad50 strain (AID 155);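 also: 0% = growth of vehicle-only cultures of the same strain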; settings: S. cerevisiae rad50 strain growth inhibition; at 50.0 µM; hits give high values
Summary of the method: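 Relative growth inhibition (compound vs vehicle) was measured in yeast with a defined repair-gene alteration.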

[2] = NCI Yeast Anticancer Drug Screen. Data for the mec2-1 strain (AID 157); settings: S. cerevisiae mec2-1 strain, at 50.0 µM, hits give high values
Summary of the method: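 Each compound was tested on mec2-1 yeast, a strain altered in DNA damage repair or cell cycle control. Growth inhibition is reported relative to vehicle.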

[3] = NCI Yeast Anticancer Drug Screen. Data for the sgs1 mgt1 strain (AID 161);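 also: 0% = growth of cultures given vehicle only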; settings: S. cerevisiae sgs1 mgt1 strain, at 50.0 µM, hits give high values
Summary of the method: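 Inhibition of yeast growth, normalised to vehicle-treated controls, is reported for a strain bearing genetic alterations in DNA damage repair.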

[4] = NCI Yeast Anticancer Drug Screen. Data for the cln2 rad14 strain (AID 165);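 also: 0% = growth equal to vehicle treated cultures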; settings: S. cerevisiae cln2 rad14 strain, at 50.0 µM, hits give high values
Summary of the method: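 Test compounds were added to cln2 rad14 yeast cultures; inhibition of growth was then determined by comparison with vehicle treatment.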

[5] = NCI Yeast Anticancer Drug Screen. Data for the bub3 strain (AID 167); settings: S. cerevisiae bub3 mutant strain, at 50.0 µM, hits give high values
Summary of the method: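 Screening used yeast with an engineered genetic alteration affecting cell cycle control. Compound-exposed cultures were compared with vehicle cultures, and reduced growth was taken as inhibition.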

[6] = NCI Yeast Anticancer Drug Screen. Data for the mlh1 rad18 strain (AID 175); settings: S. cerevisiae mlh1 rad18 strain growth inhibition; at 50.0 µM; hits give high values
Summary of the method: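 Inhibition values reflect reduced growth of mutant yeast versus vehicle-treated controls following compound exposure; the mutations affect DNA damage repair.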

Row | Compound | growth inhibition [1] | growth inhibition [2] | growth inhibition [3] | growth inhibition [4] | growth inhibition [5] | growth inhibition [6]
1 | C/C(N=NS(=O)(=O)c1ccc(C)cc1)=C1\C=CC=CN1O | -15.9% | -14.7% | -6.9% | -1% | -2.85% | -11.9%
2 | Clc1ccc(N=Cc2ccc(C=Nc3ccc(Cl)cc3)cc2)cc1 | 8% | 9.25% | 24.1% | 21.6% | 15% | 19.9%
3 | CCCCCOC(=O)c1cccc(C)c1 | 3.7% | 10.5% | -5.2% | -4.7% | -1.65% | 2.5%
4 | O=C(O)c1ccccc1CC(Cc1ccc2c(c1)CCC2)C(=O)O (configuration not stated) | -7.55% | -2.25% | -37% | -5.15% | -17.6% | -6%
5 | COC1/C=C\OC2(C)Oc3c(C)c(O)c4c(O)c(c5sc(N)nc5c4c3C2=O)NC(=O)/C(C)=C\C=C\C(C)C(O)C(C)C(O)C(C)C(OC(C)=O)C1C (configuration not stated) | -2.25% | 16.6% | 4.75% | 14.8% | 22.1% | 10.8%
6 | CC(=O)n1oc2ccc(Br)cc2c1=O | -3.6% | 1.2% | -7.8% | -5.4% | 9.25% | 9.75%
7 | O=C1CCC(=O)N1Cc1ccccc1N=[N+]([O-])c1ccccc1CN1C(=O)CCC1=O | -37.2% | -14.7% | 1.75% | -0.55% | -19.5% | -15.9%
8 | C[C@H](N)C(O)/C=C/c1ccccc1 (some centres not stated) | 5.1% | -9.05% | -0.7% | -2.55% | -0.3% | -7.05%
9 | C=C(Cl)COc1ccc(OCC(=C)Cl)cc1 | 19.3% | -17.1% | 31.8% | 22.6% | 42% | 1.15%
10 | CCc1nnc2sc3c(Cl)c4nn5c(CC)nnc5sc4c(Cl)c3nn12 | 37.2% | -6.2% | 16.8% | 24.2% | -0.3% | 12.5%
11 | CC(=O)Nc1ccc(S(=O)(=O)Nc2ccc([N+](=O)[O-])cc2)cc1 | -37.4% | -40% | -22.8% | -8.65% | -31.9% | -36%
12 | CN(CC#N)CC#N | 19% | 9.6% | 8.75% | -1.6% | 20.1% | 0.3%
13 | COc1ccc(-c2cc(-c3ccc(Cl)cc3)on2)cc1 | -15.1% | 11.2% | -4.55% | -35.8% | 10.6% | -11.4%
14 | Nc1nc2c(c(-c3nc(N)nc4c3CCC4)n1)CCC2 | 9.7% | 15.4% | 11.6% | 7% | -1.75% | 10.8%
15 | CC(C)NC(c1ccccc1)c1ccccc1 | 0.3% | -11.7% | -6.9% | 10.2% | 1.6% | 2.9%
16 | COc1ccc(C2OC(C)C(C)O2)cc1 (configuration not stated) | -9.3% | 10.4% | -1.5% | -42.6% | -8.35% | -8%
17 | CCOC(=O)c1c(C(=O)Nc2ccccc2)c(-c2ccccc2)n(NC(N)=O)c1C | 5.25% | 5.95% | 0.5% | -2.4% | 0.85% | 2.95%
18 | COc1cccc(C=O)c1[O-].COc1cccc(C=O)c1[O-].[Zn+2] | 52.4% | 17.9% | 56.7% | 32.2% | 11.8% | 66%
19 | Cc1cc(C(F)(F)F)nc2nc3ccccc3n12 | 6.55% | -18.9% | -0.15% | -3.7% | -29.7% | 6.2%

Row | Compound | growth inhibition [1] | growth inhibition [2] | growth inhibition [3] | growth inhibition [4] | growth inhibition [5] | growth inhibition [6]
20 | CCCCn1cnc2ccc3[nH]c(C)nc3c2c1=O | 29.4% | -4.85% | 34.1% | -3.55% | -6.35% | 21.4%
21 | O=C1CSC(c2ccccc2)N1O (configuration not stated) | -11.4% | -5% | -22% | -51.5% | -7.5% | -7.7%
22 | CCNC(=O)C1C2C=CC(C2)C1C(=O)NCC (configuration not stated) | 2.9% | -9.6% | -9.15% | -46% | -5.3% | 0.05%
23 | NNC(=O)C(=O)N/N=C(\CCC(=O)Nc1ccc(Cl)cc1)Cc1nc2ccccc2s1 | 28.2% | 28.2% | 30.4% | 9.65% | 12.3% | 36.2%
24 | CC1=C(/C=C/C(C)=C/C=C/C(C)=C/C=C/C=C(C)/C=C/C=C(\C)C=O)C(C)(C)CCC1 | -18.2% | 4.85% | -9.4% | -1.4% | 4.75% | 0.8%
25 | COc1ccc(C2c3cc4c(cc3OC(C)(OC)C2C)OCO4)c(OC)c1OC (configuration not stated) | -1.5% | 5.8% | -4.75% | -19% | -3.6% | 22.1%
26 | O=C1C=C(Nc2ccccc2)c2ccc(S(=O)(=O)O)cc2C1=O | 0.4% | -6.9% | 10.1% | -0.8% | -29.1% | -6.55%
27 | CC(C)(C)c1ccc(O)c(C(c2cc(C(C)(C)C)ccc2O)c2cc(C(C)(C)C)ccc2O)c1 | 97.2% (active) | 98.7% (active) | 98% (active) | 97.6% (active) | 96.5% (active) | 96.8% (active)
28 | CC(C)CCC1(C2CCOCC2)NC(=O)NC1=O (configuration not stated) | -9.85% | -6.6% | -4.85% | -26.6% | -7.55% | 0.95%
29 | CCOC(=O)C(=O)Nc1ccccc1C(C)C | 12.4% | 6.05% | 0.2% | -7.15% | -9% | 6.35%
30 | CCCC[n+]1cc(C(N)=O)cc2ccccc21 | -3.9% | 7.3% | 3.25% | -44.5% | 5.7% | 9.45%
31 | CCCCCCC1NC(CCCCCC)N2C(CCCCCC)N12 (configuration not stated) | 28.9% | 16.8% | -2.15% | 0% | 21.6% | -2.7%
32 | N#CC/C(C#N)=C/OC(=O)c1ccc(Cl)cc1 | 12.2% | -4.5% | -13.3% | -33.5% | -17.9% | -7.15%
33 | Cn1nc(-c2ccccc2)c(-c2ccccc2)c(C#N)c1=O | 0.05% | -3.55% | 0.4% | -22.6% | -1.8% | 0.8%
34 | COc1ccccc1NC(=O)OCc1ccco1 | 2.55% | -6.9% | 28.6% | -65.2% | 3.35% | 6.85%
35 | Oc1ccccc1C=Nc1ccc(N2CCOCC2)cc1 | 2.65% | -3.7% | 10.1% | -4.2% | 2.05% | -2.35%
36 | COc1ccc(Cc2c(O)ccc3ccccc23)cc1 | 98.6% (active) | 99.4% (active) | 99% (active) | 95.8% (active) | 98.3% (active) | 99.2% (active)
37 | c1ccc2c(c1)cc1n2CC2CN=NC12 (configuration not stated) | -5.85% | 14.4% | -27.4% | 12.3% | -5.55% | 10.1%
